Data published in PubChem BioAssay AID588689 (Southern Research Specialized Biocontainment Screening …, 2011).
The campaign covered roughly 340,000 compounds. About 1,000 (0.29%) were called active. Cut-off read from the data, not from the text of the source: inconclusive = inhibition above about 29% without an active follow-up result; inactive = below that. The list is a sample of the results. Results with a measured potency or affinity are listed apart.

Target: Genome polyprotein (Dengue virus type 2 (strain 16681-PDK53)) (UniProt P29991)
Sequence (P29991 whole entry, looked up): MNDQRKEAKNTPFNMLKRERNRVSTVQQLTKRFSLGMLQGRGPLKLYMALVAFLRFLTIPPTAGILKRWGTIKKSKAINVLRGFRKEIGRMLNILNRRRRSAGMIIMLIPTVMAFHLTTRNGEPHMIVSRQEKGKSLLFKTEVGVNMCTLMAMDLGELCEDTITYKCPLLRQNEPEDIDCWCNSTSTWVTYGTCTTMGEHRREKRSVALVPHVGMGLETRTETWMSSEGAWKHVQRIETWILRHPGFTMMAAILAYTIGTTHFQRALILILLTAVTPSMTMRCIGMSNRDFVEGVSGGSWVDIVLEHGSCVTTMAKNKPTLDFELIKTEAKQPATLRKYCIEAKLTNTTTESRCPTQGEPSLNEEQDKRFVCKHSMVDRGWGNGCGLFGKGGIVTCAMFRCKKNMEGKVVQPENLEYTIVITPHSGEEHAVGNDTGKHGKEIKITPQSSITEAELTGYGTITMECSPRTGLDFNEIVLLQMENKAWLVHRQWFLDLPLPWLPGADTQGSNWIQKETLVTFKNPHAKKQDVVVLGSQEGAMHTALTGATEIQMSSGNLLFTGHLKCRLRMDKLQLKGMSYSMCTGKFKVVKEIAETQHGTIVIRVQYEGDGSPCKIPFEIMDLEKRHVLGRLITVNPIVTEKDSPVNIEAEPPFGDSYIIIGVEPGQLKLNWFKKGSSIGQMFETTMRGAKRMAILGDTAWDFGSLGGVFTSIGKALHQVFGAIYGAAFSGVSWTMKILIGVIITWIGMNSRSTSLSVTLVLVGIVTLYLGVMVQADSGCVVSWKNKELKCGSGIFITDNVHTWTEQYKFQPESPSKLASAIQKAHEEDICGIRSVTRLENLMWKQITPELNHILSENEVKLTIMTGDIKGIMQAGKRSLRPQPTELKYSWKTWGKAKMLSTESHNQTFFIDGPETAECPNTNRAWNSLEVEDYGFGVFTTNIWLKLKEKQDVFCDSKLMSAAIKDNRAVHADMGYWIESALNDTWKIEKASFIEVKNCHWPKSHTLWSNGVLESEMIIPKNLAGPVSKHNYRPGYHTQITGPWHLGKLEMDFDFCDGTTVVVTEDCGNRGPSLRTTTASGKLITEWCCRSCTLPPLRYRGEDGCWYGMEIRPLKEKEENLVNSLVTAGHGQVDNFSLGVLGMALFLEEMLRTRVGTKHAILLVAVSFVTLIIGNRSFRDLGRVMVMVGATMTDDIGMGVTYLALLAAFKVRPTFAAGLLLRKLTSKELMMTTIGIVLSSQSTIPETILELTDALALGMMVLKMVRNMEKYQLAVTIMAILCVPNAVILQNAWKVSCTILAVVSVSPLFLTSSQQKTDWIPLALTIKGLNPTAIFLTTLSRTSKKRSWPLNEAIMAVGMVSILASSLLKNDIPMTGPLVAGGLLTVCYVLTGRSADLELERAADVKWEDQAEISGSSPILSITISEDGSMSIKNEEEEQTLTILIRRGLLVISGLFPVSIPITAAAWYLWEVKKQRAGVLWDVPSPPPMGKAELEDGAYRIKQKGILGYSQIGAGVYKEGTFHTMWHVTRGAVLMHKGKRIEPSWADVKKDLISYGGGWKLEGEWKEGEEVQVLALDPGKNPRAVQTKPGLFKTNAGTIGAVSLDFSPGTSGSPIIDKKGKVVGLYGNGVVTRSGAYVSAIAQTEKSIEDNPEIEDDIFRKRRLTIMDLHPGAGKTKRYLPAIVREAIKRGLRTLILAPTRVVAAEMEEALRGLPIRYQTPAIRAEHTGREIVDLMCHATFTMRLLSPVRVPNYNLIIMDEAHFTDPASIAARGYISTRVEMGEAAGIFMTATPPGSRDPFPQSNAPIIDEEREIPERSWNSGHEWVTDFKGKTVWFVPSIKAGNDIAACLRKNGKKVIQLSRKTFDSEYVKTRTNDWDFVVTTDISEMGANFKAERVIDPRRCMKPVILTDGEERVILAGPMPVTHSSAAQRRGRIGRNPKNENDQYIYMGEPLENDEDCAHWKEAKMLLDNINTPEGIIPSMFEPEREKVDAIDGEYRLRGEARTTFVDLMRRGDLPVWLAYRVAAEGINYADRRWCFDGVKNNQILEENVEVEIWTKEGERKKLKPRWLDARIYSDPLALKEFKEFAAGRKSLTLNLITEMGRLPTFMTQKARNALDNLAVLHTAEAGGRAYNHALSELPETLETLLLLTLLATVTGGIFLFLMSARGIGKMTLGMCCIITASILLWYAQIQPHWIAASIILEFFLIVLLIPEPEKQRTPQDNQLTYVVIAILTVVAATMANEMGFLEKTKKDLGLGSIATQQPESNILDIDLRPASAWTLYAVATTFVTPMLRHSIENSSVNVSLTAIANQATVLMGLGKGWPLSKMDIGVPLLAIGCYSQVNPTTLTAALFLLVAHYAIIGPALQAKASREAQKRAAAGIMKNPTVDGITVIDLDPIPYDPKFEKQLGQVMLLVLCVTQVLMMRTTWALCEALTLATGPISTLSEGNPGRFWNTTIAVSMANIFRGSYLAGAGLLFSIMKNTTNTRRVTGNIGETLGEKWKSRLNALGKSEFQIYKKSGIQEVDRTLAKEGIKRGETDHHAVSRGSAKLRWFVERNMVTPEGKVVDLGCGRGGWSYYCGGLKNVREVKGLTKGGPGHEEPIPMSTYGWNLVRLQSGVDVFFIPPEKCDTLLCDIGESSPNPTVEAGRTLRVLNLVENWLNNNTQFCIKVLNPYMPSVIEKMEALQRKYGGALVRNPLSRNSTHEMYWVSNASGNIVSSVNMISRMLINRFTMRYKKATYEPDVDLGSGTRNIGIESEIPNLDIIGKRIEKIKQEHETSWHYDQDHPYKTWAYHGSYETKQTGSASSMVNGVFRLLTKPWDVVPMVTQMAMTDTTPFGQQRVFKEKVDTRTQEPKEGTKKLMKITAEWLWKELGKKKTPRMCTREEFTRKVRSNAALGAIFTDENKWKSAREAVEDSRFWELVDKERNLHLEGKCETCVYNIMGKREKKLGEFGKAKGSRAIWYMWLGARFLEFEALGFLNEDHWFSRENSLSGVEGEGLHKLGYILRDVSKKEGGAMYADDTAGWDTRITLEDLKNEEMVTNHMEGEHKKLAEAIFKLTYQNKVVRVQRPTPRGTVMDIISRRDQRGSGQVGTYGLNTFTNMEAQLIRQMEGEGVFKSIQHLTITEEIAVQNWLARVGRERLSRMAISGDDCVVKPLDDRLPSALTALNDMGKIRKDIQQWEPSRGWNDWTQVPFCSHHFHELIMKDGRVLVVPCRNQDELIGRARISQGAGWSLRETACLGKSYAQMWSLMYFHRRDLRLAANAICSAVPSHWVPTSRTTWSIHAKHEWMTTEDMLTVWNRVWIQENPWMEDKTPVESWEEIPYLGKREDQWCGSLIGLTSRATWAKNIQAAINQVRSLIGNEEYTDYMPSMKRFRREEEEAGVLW
Assay: Dengue-2 NS5 methyltransferase inhibitors, primary screen, biochemical, confirmation dose response (AID 588689)
Conditions: Dengue-2 NS5 methyltransferase capping enzyme assay, at 25 µM, stronger effect = higher value

Structure (SMILES) | inhibition | inhibition (measured here: pilot screen replicate inhibition) [%]
CCN1CCN(C(=O)/C=C/c2ccc(OC)cc2)CC1 | 0% (inactive) | -2.12
CCn1c([N+](=O)[O-])nc2c1c(=O)[nH]c(=O)n2C | -10.1% (inactive) | –
Cc1ccc(SC(CC(=O)c2ccc(C)cc2)C(=O)O)cc1 (stereo unspecified) | 16.8% (inactive) | –
Cc1ccc(SC(CC(=O)c2ccc(F)cc2)C(=O)O)cc1 (stereo unspecified) | 0% (inactive) | –
CSc1ccccc1OCc1cc(C(=O)N2CCN3CCCC3C2)no1 (stereo unspecified) | -0.87% (inactive) | –
COc1ccc(-c2ccc(/C=C3\C(=O)N(c4ccccc4)N=C3c3ccccc3)o2)c([N+](=O)[O-])c1 | 6.61% (inactive) | –
O=C1/C(=C\c2ccc(-c3ccccc3[N+](=O)[O-])o2)C(c2ccccc2)=NN1c1ccccc1 | 68.8% (inactive) | –
O=C1ON=C(c2ccccc2[N+](=O)[O-])/C1=C/c1cccc([N+](=O)[O-])c1O | -2.21% (inactive) | –
O=C1ON=C(c2ccc(Cl)c([N+](=O)[O-])c2)/C1=C/c1cccc([N+](=O)[O-])c1O | -5.11% (inactive) | –
Cc1ccc(/C=C2/C(=O)ON=C2c2ccccc2)o1 | 19.3% (inactive) | –
COc1cc([N+](=O)[O-])ccc1-c1ccc(/C=C2\C(=O)ON=C2c2ccccc2)o1 | 30.1% (inactive) | –
COc1ccc(OCC(=O)N2CCCC2=O)c([N+](=O)[O-])c1 | 0.65% (inactive) | –
CC(C)CC(NC(=O)C(NC(=O)OC(C)(C)C)C(C)C)C(=O)N1CCCC1C(N)=O (stereo unspecified) | -8.35% (inactive) | –
COc1cccc(-c2noc(CCC(=O)NCC3CCCO3)n2)c1 (stereo unspecified) | 1.45% (inactive) | –
CNC[C@@H]1OCc2cnnn2CCCC(=O)N([C@H](C)CO)C[C@H]1C | 2.27% (inactive) | –
O=C(CCNC(=O)c1ccc([N+](=O)[O-])cc1)Oc1ccc(F)c(F)c1 | -4.42% (inactive) | –
CCOC(=O)Cn1cnc2sc3c(c2c1=O)CCC3 | -3.92% (inactive) | –
Cn1ccnc1SCC(=O)Nc1cc(F)ccc1F | -1.95% (inactive) | –
COc1cccc2c1C(=O)C=C(C)C2=O | 5.85% (inactive) | –
COC1=CC(=O)c2ccccc2C1=O | 0.72% (inactive) | –

Structure (SMILES) | inhibition | inhibition (measured here: pilot screen replicate inhibition) [%]
Cc1ccc(C)c(OCC(O)CN2CCc3ccccc3C2)c1C (stereo unspecified) | -0.98% (inactive) | –
CNS(=O)(=O)c1cccc(C(=O)NCC(c2ccco2)N(C)C)c1 (stereo unspecified) | -4.17% (inactive) | –
Cc1ccc(NC(=O)COC(=O)C2C3CC4OC(=O)C2C4C3)cc1 (stereo unspecified) | -4.16% (inactive) | –
COc1ccc(N2CC(C(=O)OCC(=O)Nc3cccc(C)c3)CC2=O)cc1 (stereo unspecified) | -2.68% (inactive) | –
CCC(c1ccc(O)cc1)C(CC)c1ccc(O)cc1 (stereo unspecified) | -4.4% (inactive) | –
CCC(c1ccc(O)c(O)c1)C(CC)c1ccc(O)c(O)c1 (stereo unspecified) | -0.78% (inactive) | –
O=C(O)c1ccccc1SCc1csc(-c2ccccc2)n1 | -4.89% (inactive) | –
O=C(Cc1ccc(Br)cc1)NCCCn1ccnc1 | -12.3% (inactive) | –
COC(=O)CNC(c1ccccc1)c1cc(Br)ccc1NS(=O)(=O)c1ccccc1 (stereo unspecified) | -1.28% (inactive) | –
Cc1oc2c(cc(NS(=O)(=O)c3ccc(Cl)cc3)c3ccccc32)c1C(=O)O | 14.3% (inactive) | –
CC(=O)Nc1ccccc1NS(=O)(=O)c1cccc([N+](=O)[O-])c1 | -5.88% (inactive) | –
O=C(c1ccccc1NS(=O)(=O)c1cccc([N+](=O)[O-])c1)N1CCCC1 | -1.62% (inactive) | –
CCc1ccc(S(=O)(=O)Nc2ccc(O)c3ccccc23)cc1 | 36.9% (inactive) | –
CCc1ccc(S(=O)(=O)NC(CC(=O)O)c2ccccc2)cc1 (stereo unspecified) | -2.12% (inactive) | –
CC(=O)Nc1ccccc1NS(=O)(=O)c1ccc(Cl)cc1 | -10.2% (inactive) | –
Cc1ccc(S(=O)(=O)Nc2ccc(Br)cc2C(NCC(=O)O)c2ccccc2)cc1 (stereo unspecified) | -7.12% (inactive) | –
COc1ccccc1OCC(=O)OCC(=O)NC1CCCCC1 | 1.94% (inactive) | –
Cc1ccc(CNC(=O)C(C)C2Sc3ccccc3NC2=O)cc1 (stereo unspecified) | 3.04% (inactive) | –
CC(=O)c1ccc(S(=O)(=O)N2CCN(c3nn(C)c(=O)n(C)c3=O)CC2)cc1 | -1.46% (inactive) | –
CCn1nc(C(=O)Nc2cccc(S(=O)(=O)N3CCCC3)c2)c2ccccc2c1=O | -8.08% (inactive) | –

Structure (SMILES) | inhibition | inhibition (measured here: pilot screen replicate inhibition) [%]
Cc1nc(CC(=O)NNS(=O)(=O)c2cccc(Cl)c2Cl)cs1 | -1.61% (inactive) | –
CN(C(=O)COC(=O)c1ccc(Cl)s1)C1(C#N)CCCCC1 | -4.33% (inactive) | –
Cc1ccc(S(=O)(=O)N(C)CCCC(=O)N2CCOCC2)cc1 | -2.14% (inactive) | –
O=C(OCc1ccc(F)cc1)c1ccc2c(c1)-c1ccccc1C2=O | 6.7% (inactive) | –
CCOC(=O)c1ccc(COC(=O)c2ccc3c(c2)-c2ccccc2C3=O)cc1 | 13.5% (inactive) | –
O=C(CCS(=O)(=O)c1ccc(Br)cc1)Nc1ccc(Br)cc1F | -13.3% (inactive) | –
Cc1cc(C)n2nc(SCC(=O)N(C)c3c(N)n(Cc4ccccc4)c(=O)[nH]c3=O)nc2n1 | -7.52% (inactive) | –
CCOC(=O)N/N=C/c1cc(C)n(-c2cccc3ccccc23)c1C | 1.3% (inactive) | –
Cc1cc(C)n(CC(=O)NC2CCCCC2C)c(=O)c1C#N (stereo unspecified) | -0.74% (inactive) | –
NC1=CC(=O)C(=O)c2ccccc21 | 27.9% (inactive) | –
O=C1C=C(N2CCOCC2)c2ccccc2C1=O | 9.17% (inactive) | –
COc1ccc(C(C)=O)cc1CSc1nc2cc(C(=O)O)ccc2c(=O)n1Cc1ccccc1 | 4.46% (inactive) | –
O=C(CSc1nncs1)NCCNC(=O)CSc1nncs1 | -2.96% (inactive) | –
Cc1[nH]n(C(C)(C)C)c(=O)c1Sc1ccccc1 | -11.6% (inactive) | –
Cc1[nH]n(-c2ccccc2)c(=O)c1Sc1ccc(Cl)cc1 | 13.9% (inactive) | –
CC(C)(C)c1ccc(-c2nc(C=O)c3ccccn23)cc1 | 0% (inactive) | –
N#C/C(=C\c1ccccc1)C(=O)NNS(=O)(=O)c1ccc(Br)cc1 | 13.6% (inactive) | –
N#C/C(=C/c1cccc([N+](=O)[O-])c1)C(=O)Nc1ccccc1O | 5.78% (inactive) | –
COC(CNC(=O)c1cccnc1)OC | -7.01% (inactive) | –
COC(CNC(=O)c1coc2nc3ccccc3nc12)OC | -7.62% (inactive) | –
